Screening results deposited in PubChem by several laboratories.
Compounds with a hit are over-represented: about 4.2% of the library has one in this group of screens.
V-ATPase pH: regulators of yeast V-ATPase proton pumping, primary screen, pHLuorin cytosolic pH fluorescence | S. cerevisiae | response, % at 10 µM | 350,000 compounds, 0.37% hits; in the data active = response mostly above about 7.3%, no sharp cut-off; inactive = mostly below about 5.4%; note: actives read high
tim23-1 inh: growth inhibitors of tim23-1 mutant yeast, primary screen, luminescence, uHTS | S. cerevisiae tim23-1 growth, BacTiter-Glo luminescence, 24 h | AID 463212, 2010 | 330,000 compounds, 1.3% hits | inhibition, % at 20 µM;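 active = growth inhibition of the mutant yeast at or above 50%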;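 note: temperature-sensitive mutant grown at 25 °C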
NALP3 yeast inh: NALP3 inflammasome inhibitors in reconstituted yeast, primary screen, luminescence, uHTS. Yeast reconstituted NLRP3/ASC/caspase-1, beta-gal luminescence, 24 h. inhibition, % at 10 µM. 330,000 compounds, 0.39% hits. AID 2825, 2010;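 active = inhibition of 50% or more; inactive = inhibition below 50%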
TIM10 inh: growth inhibitors of isogenic TIM10 control yeast, primary screen, counter-screen for tim10-1 yeast inhibitor project, luminescence, uHTS; S. cerevisiae TIM10 strain growth, BacTiter-Glo luminescence, 24 h; inhibition, % at 10 µM; 330,000 compounds, 1.4% hits;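 active = inhibition of 40% or more at the single tested concentration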;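 note: wild-type TIM10 isogenic control strain grown at permissive 25 °C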
tim10-1 inh: growth inhibitors of tim10-1 mutant yeast, primary screen, luminescence, uHTS; S. cerevisiae tim10-1 ts strain growth, BacTiter-Glo, 24 h; inhibition, % at 20 µM; 330,000 compounds, 2.2% hits; AID 463190, 2010;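 active = inhibition of at least 40%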;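 note: mutant grown at 25 °C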
NALP1 inh: NALP1 inflammasome inhibitors in reconstituted yeast, colorimetric, S. cerevisiae, triplicate retest. S. cerevisiae NALP1/ASC/caspase-1 growth, X-gal OD620, 72 h. inhibition, % at 10 µM. 280,000 compounds, 0.61% hits. AID 2071, 2009; in the data active = inhibition mostly above about 24%, no sharp cut-off; inactive = mostly below about 32%
tim23-1 confirm: tim23-1 mutant yeast growth inhibitors, confirmation, luminescence, single concentration | shares compounds with tim23-1 inh | S. cerevisiae tim23-1 growth, BacTiter-Glo luminescence, 24 h | inhibition, % at 20 µM | 4,400 compounds, 83% hits | AID 463218, 2010;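 active = inhibition above about 39% in either of two replicate wells at 20 µM, limit read from the data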;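 note: temperature-sensitive tim23-1 mutant grown at 25 °C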
A number is an active result; 0 = inactive; - = no result shown; ! = not active in a repeat.

SMILES	V-ATPase pH	tim23-1 inh	NALP3 yeast inh	TIM10 inh	tim10-1 inh	NALP1 inh	tim23-1 confirm
O=C(CSc1cccc[n+]1[O-])Nc1ccccc1Oc1ccccc1	0	69.5	0	0	0	0	76.2
CC(=O)NC(=S)Nc1cccc2ccc(C)nc12	0	0	0	0	0	-	-
FC(F)(F)c1cccc(Sc2cc(C(F)(F)F)nc(-c3ccccn3)n2)c1	0	51.1	0	0	0	0	42.7
Nc1n[nH]c(C2CC2)c1N=Nc1ccc(Cl)c(Cl)c1	0	69	0	0	0	-	0
COc1cccc(NC(=O)CSc2nc3ccccc3n2C)c1	0	0	0	0	0	0	-
CC[C@@H]1C(c2ccc(F)cc2)=NN(c2ccc(Br)cc2)[C@H]1C(=O)N1CCOC1=O	0	57.8	-	0	0	-	43.5
COc1ccc(C(=O)CSc2nnc(CNC(=O)c3ccccc3)o2)cc1	0	0	0	0	0	0	-
Nc1ccc(/C=C/C(=O)c2cccs2)cc1	0	56.2	0	0	0	0	80.1
O=C(Cc1ccccc1)NCC(=O)OCc1ccccc1F	0	0	0	0	0	0	-
O=C1NN=C(c2ccc(Br)cc2)CC1c1ccc(Cl)cc1 (configuration not stated)	0	59.8	0	0	0	0	71.7
CSc1nc2ccc(NS(=O)(=O)c3ccc(Br)s3)cc2s1	0	60.8	0	0	0	0	62.5
O=c1c2ccccc2oc2cc(Br)ccc12	0	-	-	-	-	-	-
NC(N)=N/N=C/c1ccc(OCc2ccccc2)c(OCc2ccccc2)c1	0	59.7	0	0	0	0	48.5
CN(C)C(=O)c1ccc(NC(=O)CN2CCc3cc4c(cc3C2)OCCCO4)cc1	0	0	0	0	0	0	-
COC(=O)c1c(C)cc(O)c(C=O)c1O	0	56	0	0	0	-	45
COC(=O)CSc1nc(NC(C)=O)nc(C)c1Br	0	0	0	0	0	0	-
COc1ccc(-c2c(C#N)c(N)nc3c2CCc2ccccc2-3)cc1OC	-	51	0	0	0	0	0
COC(=O)[C@]1(C)CCC[C@@]2(C)C3CC[C@@]4(C)C[C@]3(CCC21)CC4=NO (some centres not stated)	0	52	0	0	0	-	46
NS(=O)(=O)c1ccc(NC(=O)COC(=O)C2CC2)cc1	0	0	0	0	0	-	-
Oc1ccccc1-c1nc2c3ccccc3c3ccccc3c2[nH]1	0	-	-	-	-	0	-
Cc1cc([N+](=O)[O-])ccc1NC(=O)Cc1ccc(F)cc1	0	0	0	0	0	0	-
CCCSc1nnc(Cc2cc(=O)[nH]c(=O)[nH]2)n1-c1cc(C)ccc1C	0	0	0	0	0	0	-
O=S(=O)(c1ccc(NC(=S)N2CCN(c3ccccc3F)CC2)cc1)N1CCOCC1	0	0	0	0	0	0	-
COc1ccc(CCNC(=S)Nc2cccc(C)c2C)cc1	0	50.5	0	0	0	0	0
Cc1ccnc(OC(C(=O)O)C(OCCc2ccccc2)(c2ccccc2)c2ccccc2)n1 (configuration not stated)	0	0	0	0	0	-	-
SMILES	V-ATPase pH	tim23-1 inh	NALP3 yeast inh	TIM10 inh	tim10-1 inh	NALP1 inh	tim23-1 confirm
COc1ccccc1CCNC(=O)c1cc(-c2ccncc2)nc2ccc(Br)cc12	0	-	-	-	-	0	-
CC(C(Sc1ccccc1N)c1ccccc1)[N+](=O)[O-] (configuration not stated)	0	58	0	0	0	-	57
COc1cc(/C=C2\OC(=O)c3c(OC)cccc32)ccc1O	0	53.3	0	0	0	0	48.1
OC(COc1cccc2ccccc12)CN1CCN(c2cccc(Cl)c2)CC1 (configuration not stated)	0	69	0	0	0	0	0
CC(C)C(OC(=O)c1cc2sccc2n1C)C(=O)NCC1CCCO1 (configuration not stated)	0	0	0	0	0	0	-
Cc1ccc(/C=C/c2ccc(=O)n(Cc3ccc(F)cc3)n2)cc1	0	0	0	0	0	0	-
Cc1cccc(-n2cc(-c3ccccc3)c3c(=O)[nH]cnc32)c1	0	54.1	0	0	0	0	47.5
CCCCCCc1ccc(-c2ncc(N)cn2)cc1	0	53.1	0	0	0	0	40.7
Cc1nc(-c2cnn(-c3ccccc3)c2)c2cc(C)oc2n1	0	51	0	0	0	0	45
O=C1NC(c2cccc(Br)c2)=N/C1=C\c1ccco1	0	56.0	0	0	0	-	0
CCOc1ccc(NS(=O)(=O)c2cc(C(=O)N3CCCC3)ccc2Cl)cc1	0	0	0	0	0	-	-
O=C(CN1CCc2cc3c(cc2C1)OCCCO3)Nc1cccc(Br)c1	0	60	0	0	0	0	74
O=C1Cc2c([nH]c3ccc(Br)cc23)-c2ccccc2N1	0	-	-	-	-	-	-
C#CCCOC(=O)N1C2=NC(C(=O)OC)=C(C(=O)OC)[C@@H]3Nc4ccccc4[C@]23C[C@H]1C(=O)OC	0	-	-	-	-	-	-
O=C(/C=C/c1ccco1)NC(=S)Nc1ccccc1N1CCCC1	0	0	0	0	0	0	-
O=C/C=C/c1c(-c2ccccc2)cc2oc3ccccc3cc1-2	0	50	0	0	0	0	59
Cc1ncoc1C(=O)N1CCCC(C(=O)c2cccc(OC(C)C)c2)C1 (configuration not stated)	0	0	0	0	0	0	-
O=C(O)c1cc(N=Nc2c(O)ccc3ccccc23)cc(C(=O)O)c1	0	-	-	-	-	0	-
O=C(Cc1ccc(S(=O)(=O)N2CCCC2)s1)N1CCN(c2ccc(F)cc2)CC1	0	0	0	0	0	0	-
O=C(Nc1nc2ccccc2[nH]1)c1ccc(OC(F)F)cc1	0	63	0	0	0	0	59
CC(=O)Nc1ccc2nc(C3CCCCC3)[nH]c2c1	0	0	0	0	0	0	-
COc1ccc(-c2cc(-c3ccccc3)n[nH]2)c(O)c1	0	68.8	0	0	0	0	57.5
Cc1cccc(C)c1NC(=O)NC1(C(=O)N2CCCCC2)CCCCC1	0	0	0	0	0	0	-
CS/C(=N\S(=O)(=O)c1ccc(Cl)cc1)c1ccccc1	0	56.7	0	0	0	0	0
CC1=NN(c2nc3ccccc3[nH]2)C(=O)C1Cc1ccccc1 (configuration not stated)	0	67	0	0	0	0	56
O=C(CCC1CCCN(C(=O)c2ccoc2)C1)NCc1ccc(F)c(F)c1 (configuration not stated)	0	0	0	0	0	0	-
O=C(N/C(=C\c1ccco1)C(=O)N1CCCC1)c1cccs1	0	52	0	0	0	0	0
Cc1cccc(C)c1NC1=NC(C)(C)N=C(N)N1	0	0	0	0	0	0	-
Cc1ccc(-c2[nH]nc(N)c2N=Nc2cccc(Cl)c2C)cc1	0	-	-	-	-	0	-
